Screens (PubChem)
Shown are actives, neighbours in structure and some others; about 1.8% of the full set was active somewhere.
Ba/F3 V617F tox: reduce viability of Ba/F3 cells dependent on JAK2V617F | Ba/F3 EpoR-JAK2V617F viability, ATP luminescence | inhibition, % at 5.6 µM | 1.1% of 220,000 active | AID 1446;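 active means inhibition above the campaign mean plus 3 SD over all tested compounds, cut at about 24% in these data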;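 further: cytokine-independent growth of Ba/F3 cells driven by EpoR plus mutant JAK2; 0% = DMSO-treated cells and 100% = JAK inhibitor I control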
BaF3 tox: reduces parental Ba/F3 cell viability, JAK2V617F counter-screen | CellTiter-Glo ATP luminescence | inhibition, % at 5.6 µM | 1.1% of 220,000 active | AID 1486;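 active means inhibition above a per-campaign cutoff, the mean inhibition of all tested compounds plus 3 SD, cut at about 27% in these data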;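 further: 0% = DMSO wells and 100% = JAK Inhibitor I control wells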
IEC-6 tox-1: IEC-6 cytotoxicity, counter-screen for KLF5 inhibitors | luminescence viability | inhibition, % at 5 µM | 0.78% of 290,000 active | AID 1825; in the data active means inhibition above about 22%;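 further: 0% = plate median of test compound wells and 100% = cytotoxic reference compound wells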
KLF5 inhibitor: kruppel-like factor 5 inhibition; DLD-1 KLF5 promoter-luciferase reporter, luminescence; inhibition, % at 5 µM; 0.23% of 290,000 active; AID 1700;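 active means inhibition above a per-plate limit of that plate's mean compound inhibition plus 3 SD, cut at about 60% in these data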;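 further: 0% = DMSO wells and 100% = LY294002 at 200 µM; higher means less KLF5 promoter-driven luciferase light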
APP transl inh: APP translation inhibition; AID 1285; inhibition, % at 2 µM; SH-SY5Y APP 5'UTR-luciferase reporter, luminescence; 0.82% of 190,000 active;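 active means inhibition above a set limit, derived from the sample mean plus 3 SD, cut at about 45% in these data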
KLF5 inh confirm: KLF5 inhibition, confirmation assay; DLD-1 KLF5 promoter firefly luciferase reporter, luminescence; 79% of 610 active; shares compounds with KLF5 inhibitor; inhibition, % at 4 µM;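 active means inhibition above a set limit taken from the earlier primary screen, cut at about 63% in these data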;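 further: 0% = DMSO wells and 100% = LY294002 at 200 µM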
IEC-6 tox-2: counter-screen for KLF5 inhibitors: cytotoxicity in rat IEC-6 cells. shares compounds with KLF5 inhibitor. IEC-6 rat intestinal cells, viability luminescence. inhibition, % at 4 µM. 56% of 610 active; in the data active means inhibition above about 23%;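 further: cells exposed to compounds for 48 hours before viability read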
* hit, by the source's call; · = not tested or not shown.

SMILES	Ba/F3 V617F tox	BaF3 tox	IEC-6 tox-1	KLF5 inhibitor	APP transl inh	KLF5 inh confirm	IEC-6 tox-2
CC(=O)Oc1ccc(C2C3=C(CC(C)(C)CC3=O)Nc3cc4c(cc32)OCCO4)cc1 (stereo unspecified)	2.3	7.9	1.9	-7.9	-10.5	·	·
CCc1cccc(CC)c1NC(=O)CSc1nc2ccc(N3C(=O)C4C(C3=O)[C@H]3C=C[C@@H]4C3)cc2s1 (stereo partly specified)	1.7	4.2	1.3	5.3	-26.8	·	·
COc1ccc(C(=O)NNC(=O)c2ccccn2)cc1	12.1	11.3	24.5*	77.4*	-125.2	-126.7	1.0
CC(=NC1CCCC1)c1c(C)[nH]n(-c2nc3ccccc3s2)c1=O	1.8	6.0	0.8	72.2*	-60.7	25.6	2.9
CCOc1ccc(NC(=O)c2ccccn2)cc1	6.3	11.9	6.6	79.0*	-116.1	49.7	11.0
O=C1c2cccc3cc([N+](=O)[O-])cc(c23)C(=O)N1CCN1CCCC1	99.0*	104.0*	99.8*	61.2	·	45.1	97.7*
CCN(Cc1nc(-c2ccc(OC)cc2)no1)C(=O)c1ccoc1C	·	·	2.1	-10.3	·	·	·
CC(C)CC(=O)NC(c1cccs1)c1ccc2cccnc2c1O (stereo unspecified)	64.7*	74.8*	11.6	76.9*	82.0*	86.2*	49.7*
Cc1cccc(NC(=O)c2ccc(NC(C)c3ccccc3)c([N+](=O)[O-])c2)n1 (stereo unspecified)	-1.6	6.8	-0.5	-34.3	12.1	·	·
O=C(CN1C(=O)NC2(CCCC2)C1=O)Nc1ccccc1F	2.0	4.3	4.9	109.1*	-0.4	0.9	-7.1
CCN(CC)S(=O)(=O)c1cccc(-c2n[nH]c(=S)n2/N=C/c2ccc(OC)cc2)c1	2.6	9.9	-1.4	-30.8	-1.3	·	·
CSc1nc(N(C)NC(=O)c2ccc(F)cc2)c2ccccc2n1	72.1*	72.6*	77.9*	79.2*	95.0*	78.0*	61.2*
CCCOC(=O)c1ccc(NC(=O)COC)cc1	0.4	3.6	2.6	-56.0	-3.4	·	·
CCOC(=O)c1cccc(NC(=O)COC)c1	-3.9	1.4	3.0	3.0	-2.1	·	·
N=c1c2c(n(Cc3ccc([N+](=O)[O-])cc3)c3c1CCC3)CCCC2	-0.4	9.6	-5.1	19.8	-6.6	·	·
Cc1conc1NC(c1cccs1)c1ccc2cccnc2c1O (stereo unspecified)	97.3*	82.7*	7.4	69.8*	38.9	23.2	5.1
Cc1nnc(SCC(=O)NCCc2ccccc2)s1	-0.5	5.1	-5.3	6.1	10.2	·	·
COc1ccc(C(=O)Nc2ccc3ccccc3c2)cc1OC	·	·	7.5	-189.9	·	·	·
CC(=O)N(C)C1=C(N2CCOCC2)C(=O)c2ccccc2C1=O	101.0*	101.3*	-1.7	85.4*	-3.3	84.3*	15.2
COc1ccc(N2CCN(C(CNS(=O)(=O)c3ccccc3)c3ccccc3)CC2)cc1 (stereo unspecified)	·	·	-3.0	11.2	·	·	·
Cc1nc2ccccn2c1-c1csc(Nc2cccc(O)c2)n1	80.0*	77.8*	4.7	73.7*	88.6*	68.4*	3.9
c1cc2c(cc1C1=NNC(=NC3CC3)SC1)OCCO2	9.1	11.7	4.0	79.3*	51.0*	102.1*	30.3*
c1ccc(-c2noc(-c3ccc4ccccc4c3)n2)nc1	2.3	6.0	7.4	81.6*	48.6*	106.0*	7.8
Cn1ccnc1C(O)c1ccccc1 (stereo unspecified)	0.0	2.5	7.0	-8.3	9.6	·	·
CC1(C)CC(=O)C2=C(C1)OC(N)=C(C#N)C21C(=O)N(CN2CCOCC2)c2ccccc21 (stereo unspecified)	-4.3	0.1	-1.9	-15.9	-7.8	·	·
SMILES	Ba/F3 V617F tox	BaF3 tox	IEC-6 tox-1	KLF5 inhibitor	APP transl inh	KLF5 inh confirm	IEC-6 tox-2
CCC(=O)NC(c1cccs1)c1ccc2cccnc2c1O (stereo unspecified)	76.8*	58.7*	28.1*	78.1*	85.3*	91.1*	81.4*
COc1ccccc1N=Nc1ccc(O)c2ncccc12	·	·	3.7	74.7*	·	46.8	1.4
CCCc1ccc(-c2ccc(/C=C/C(=O)O)cc2)nc1	-3.0	-2.8	7.8	78.9*	46.3*	82.8*	-2.7
O=C(NCc1ccccc1Cl)C1CCCN1C(=O)Nc1ccccc1 (stereo unspecified)	·	·	-2.8	-18.3	·	·	·
Cc1ccc(C)c(N/C(N)=N/c2nc(C)cc(C)n2)c1	-0.2	9.0	0.6	4.3	-0.9	·	·
O=[N+]([O-])c1cccc(-c2nnc3ccc4ccccc4n23)c1	-0.3	1.8	-4.8	-36.3	5.0	·	·
